The text below walks through data of PubChem BioAssay (EPA / NIEHS).

Assay [1] concerns the target Paired box protein Pax-6 (Homo sapiens) (UniProt P26367). The assay is described as follows: ATG_Pax6_CIS: Attagene CIS-FACTORIAL HepG2 Assay for human Paired Box 6 (PAX6) (AID 2282956). Conditions: HepG2 CIS-FACTORIAL PAX6 reporter transcription, RNA readout; actives raise or lower the signal. Summed up: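 Fluorescent RT-PCR products separated by capillary electrophoresis report PAX6-linked promoter mRNA in HepG2 cells 24 h post-dose. Curves fitted bidirectionally, DMSO as negative control.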

The nature of assay [2]: ATG_PPRE_CIS: Attagene CIS-FACTORIAL HepG2 Assay for human Peroxisome Proliferator-activated Response Element (PPRE) (AID 2282958). The note with it: HepG2 PPRE cis-element reporter, Attagene transcription factor profiling; actives raise or lower the signal. Summed up: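 HepG2 cells are transiently transfected with multiplexed cis-promoter reporter units to report endogenous PPAR activity. After 24 h dosing, reporter mRNA is read by RT-PCR and capillary electrophoresis. Fitting is bidirectional against DMSO.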

A short description of assay [3]: ATG_RORE_CIS: Attagene CIS-FACTORIAL HepG2 Assay for human RAR-related Orphan Receptor Element (RORE) (AID 2282959). Conditions: HepG2 Attagene cis-factorial RORE reporter, mRNA; actives raise or lower the signal. A digest of the protocol: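 HepG2 cells carrying transiently transfected cis-regulated reporter units; RORE-driven reporter mRNA quantified 24 h post-dosing by RT-PCR, 6-FAM primer extension, HpaI digestion and capillary electrophoresis. Bidirectional fit versus DMSO.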

Assay [4] can be described thus: ATG_Sox_CIS: Attagene CIS-FACTORIAL HepG2 Assay for human SRY-box transcription factor (SOX) (AID 2282960). The note with it: HepG2 Attagene cis-factorial SOX reporter, mRNA; actives raise or lower the signal. Summed up:
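HepG2 cells transiently transfected with multiple cis-regulated reporter units, then dosed for 24 h. Reporter mRNA quantified by RT-PCR, fluorescent labelling, HpaI digestion and capillary electrophoresis; bidirectional fit versus DMSO.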

Assay [5] has as its target Signal transducer and activator of transcription 3 (Homo sapiens) (UniProt P40763). The assay is described as follows: ATG_STAT3_CIS: Attagene CIS-FACTORIAL HepG2 Assay for human Signal Transducer and Activator of Transcription 3 (STAT3) (AID 2282963). The note with it: HepG2, Attagene cis-factorial STAT3 reporter transcription; actives raise or lower the signal. A digest of the protocol:
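HepG2, MRTU-transfected, 24 h dosing. RNA → RT → PCR → FAM label → HpaI → CE. Bidirectional fit vs DMSO.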

Assay [6] in a line: ATG_TA_CIS: Attagene CIS-FACTORIAL HepG2 Assay for human TA Basal Promoter (AID 2282964). Conditions: HepG2 Attagene CIS-factorial TA basal promoter reporter; actives raise or lower the signal. Summed up:
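Steps: transfect HepG2 with MRTUs; dose 24 h; isolate RNA, DNase-treat, reverse-transcribe; PCR and FAM-label reporter cDNA; digest with HpaI 2h at 37 C; run capillary electrophoresis. Activity fitted both directions against DMSO.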

A short description of assay [7]: ATG_TCF_b_cat_CIS: Attagene CIS-FACTORIAL HepG2 Assay for human T-Cell-Factor with beta-catenin (TCF/b-cat) (AID 2282965). Conditions: HepG2 TCF/beta-catenin cis-reporter transcription, actives raise or lower the signal. A digest of the protocol: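 In this cis-format system, transfected HepG2 cells report endogenous transcription factor activity. Readout after 24 h exposure is reporter transcript abundance from RT-PCR and capillary electrophoresis, analysed for gain or loss of signal versus DMSO.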

A short description of assay [8]: ATG_TAL_CIS: Attagene CIS-FACTORIAL HepG2 Assay for human TAL Basal Promoter (AID 2282966).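 Further: background control endpoint measuring basal TAL promoter reporter mRNA not a specific factor.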 Conditions: HepG2 Attagene cis-factorial TAL promoter reporter; actives raise or lower the signal. Summed up:
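Endogenous transcription-factor activity is sensed in HepG2 cells through transfected cis-promoter reporter constructs. After 24 h dosing, reporter transcripts are quantified by RT-PCR and capillary electrophoresis. Gain or loss of signal is fitted relative to DMSO.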

Assay [9] is described as follows: ATG_TGFb_CIS: Attagene CIS-FACTORIAL HepG2 Assay for human Transforming Growth Factor (TGF) (AID 2282967). Conditions: HepG2 Attagene CIS TGFb reporter, mRNA transcription; actives raise or lower the signal. A digest of the protocol:
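Cells were dosed for 24 hours, after which total RNA was reverse-transcribed and reporter sequences amplified, labeled and sized by capillary electrophoresis. Activity was fitted in both directions against DMSO.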

Assay [10] concerns the target Estrogen receptor (Homo sapiens) (UniProt P03372). The assay is described as follows: ATG_ERa_TRANS: Attagene TRANS-FACTORIAL HepG2 Assay for human Estrogen Receptor alpha (ERa) (AID 2282970; active means hit-call score of the fitted dose curve at least 0.9, where 1 is the maximum). The note with it: HepG2 Attagene TRANS ERa GAL4 reporter, mRNA. A digest of the protocol: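 Transfected HepG2 cells carrying GAL4-UAS-driven reporter units were dosed for 24 hours. Total RNA was reverse-transcribed, reporter sequences PCR-amplified, FAM-labelled, HpaI-digested and resolved by capillary electrophoresis. Increases over DMSO control defined activity.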

The target in assay [11] is X-box-binding protein 1 (Homo sapiens) (UniProt P17861). In words: ATG_Xbp1_CIS: Attagene CIS-FACTORIAL HepG2 Assay for human X-box Binding Protein 1 (XBP1) (AID 2282972). The note with it: HepG2 XBP1 cis-element reporter, Attagene multiplex; actives raise or lower the signal. Summed up:
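Multiplexed cis-reporter readout in transfected HepG2 liver cells. Exposure lasted 24 hours. Activity in either direction was fitted against DMSO as negative control and baseline.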

The nature of assay [12]: ATG_M_19_TRANS: Attagene TRANS-FACTORIAL HepG2 Assay for M19 Transcription Factor (Internal Marker) (AID 2282974; active means hit-call score of the fitted dose curve at least 0.9, where 1 is the maximum). The note with it: HepG2 Attagene TRANS-FACTORIAL M19 internal marker reporter. A digest of the protocol: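 HepG2 transiently transfected with GAL4-UAS multiplex reporter constructs, exposed 24 h; reporter RNA quantified by RT-PCR, 6-FAM labeling, HpaI digestion and capillary electrophoresis; internal background marker fitted upward versus DMSO.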

The nature of assay [13]: ATG_PXRE_CIS: Attagene CIS-FACTORIAL HepG2 Assay for human Pregnane X Receptor Element (PXRE) (AID 2282957). The note with it: HepG2 Attagene CIS-FACTORIAL PXRE reporter, mRNA; actives raise or lower the signal. Summed up:
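Endogenous transcription factor activity in HepG2 was gauged through induction of reporter mRNA driven by a cis-regulating promoter element, sampled 24 h post-treatment. Activity was fitted in both directions against DMSO negative control.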

Assay [14] addresses Transcription factor Sp1 (Homo sapiens) (UniProt P08047). In words: ATG_Sp1_CIS: Attagene CIS-FACTORIAL HepG2 Assay for human Specificity Protein 1 (Sp1) (AID 2282961). The note with it: HepG2 Sp1 cis-reporter transcription, actives raise or lower the signal. A digest of the protocol:
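HepG2 cells transiently transfected with multiplexed cis-regulated reporter constructs, chemical exposure 24 h. Reporter mRNA quantified by RT-PCR with capillary electrophoresis; bidirectional fit relative to DMSO.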

Assay [15] is described as follows: ATG_SREBP_CIS: Attagene CIS-FACTORIAL HepG2 Assay for human Sterol Regulatory Element Binding (SREBP) (AID 2282962). Conditions: HepG2 Attagene cis-factorial SREBP reporter, mRNA; actives raise or lower the signal. Summed up:
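Endogenous factor activity is measured in HepG2 through multiplexed reporter units under cis-element control. Following a 24 h incubation, reporter transcripts are reverse-transcribed, PCR-amplified and sized by capillary electrophoresis; activity is fitted in both directions relative to DMSO.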

A short description of assay [16]: ATG_VDRE_CIS: Attagene CIS-FACTORIAL HepG2 Assay for human Vitamin D Receptor Element (VDRE) (AID 2282968). The note with it: HepG2 VDRE cis-reporter transcription, actives raise or lower the signal. Summed up: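 Steps: transfect HepG2 with multiple reporter transcription units; dose chemicals 24 h; isolate RNA; RT-PCR; label with 6-FAM primer extension; HpaI digest; capillary electrophoresis. Curves fitted both directions against DMSO.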

Assay [17] has as its target Steroid hormone receptor ERR1 (Homo sapiens) (UniProt P11474). The assay is described as follows: ATG_ERRa_TRANS: Attagene TRANS-FACTORIAL HepG2 Assay for human Estrogen-Related Receptor alpha (ERRa) (AID 2282971; active means hit-call score of the fitted dose curve at least 0.9, where 1 is the maximum). Conditions: HepG2 Attagene TRANS reporter, ERRa transactivation. A digest of the protocol:
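HepG2 cells were transiently transfected with multiple GAL4-UAS reporter units, then dosed with compound for 24 h. Total RNA was reverse-transcribed, reporter cDNA PCR-amplified and fluorescently labelled, and fragments resolved by capillary electrophoresis; induction was compared with DMSO.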

Assay [18] can be described thus: ATG_GAL4_TRANS: Attagene TRANS-FACTORIAL HepG2 Assay for GAL4 (Internal Marker) (AID 2282976; active means hit-call score of the fitted dose curve at least 0.9, where 1 is the maximum). The note with it: HepG2 Attagene TRANS GAL4 internal marker reporter. A digest of the protocol: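 Fluorescence from capillary electrophoresis of labelled RT-PCR products quantifies reporter mRNA induction after 24 h dosing of HepG2 cells carrying transfected GAL4-UAS reporter transcription units. Vehicle DMSO serves as baseline.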

Each structure is given as a SMILES string. “And” between values parts separate entries of the source, which are not always exact repeats. Equal values may be shown once. Records with an inconclusive call do not appear. Some structures have more than one record in an assay (separate samples or runs), and their calls can disagree. The source made the active and inactive calls. How the source made its calls, unless noted: active means hit-call score of the fitted dose curve at least 0.9, where 1 is the maximum; inactive means score below 0.9.

Sequence of Signal transducer and activator of transcription 3 (Homo sapiens) (P40763 whole entry, looked up): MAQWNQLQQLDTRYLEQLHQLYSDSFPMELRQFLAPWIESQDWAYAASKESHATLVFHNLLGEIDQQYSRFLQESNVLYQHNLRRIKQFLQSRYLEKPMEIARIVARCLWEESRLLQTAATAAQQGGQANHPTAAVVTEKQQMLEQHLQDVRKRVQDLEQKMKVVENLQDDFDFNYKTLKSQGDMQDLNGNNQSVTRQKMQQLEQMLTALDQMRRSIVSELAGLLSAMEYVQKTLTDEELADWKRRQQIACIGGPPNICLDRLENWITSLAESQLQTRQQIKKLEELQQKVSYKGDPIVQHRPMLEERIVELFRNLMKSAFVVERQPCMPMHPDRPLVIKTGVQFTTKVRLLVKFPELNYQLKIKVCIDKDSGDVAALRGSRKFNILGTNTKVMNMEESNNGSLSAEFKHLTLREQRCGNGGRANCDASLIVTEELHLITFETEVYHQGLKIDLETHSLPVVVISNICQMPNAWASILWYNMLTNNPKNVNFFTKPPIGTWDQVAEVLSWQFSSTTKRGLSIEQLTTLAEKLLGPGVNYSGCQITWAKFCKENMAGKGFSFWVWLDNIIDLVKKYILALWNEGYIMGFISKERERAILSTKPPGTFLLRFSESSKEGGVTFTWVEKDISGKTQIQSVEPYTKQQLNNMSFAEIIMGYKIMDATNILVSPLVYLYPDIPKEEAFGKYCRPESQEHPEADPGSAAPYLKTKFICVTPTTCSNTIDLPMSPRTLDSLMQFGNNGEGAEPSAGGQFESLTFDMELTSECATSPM
Sequence of X-box-binding protein 1 (Homo sapiens) (P17861 whole entry, looked up): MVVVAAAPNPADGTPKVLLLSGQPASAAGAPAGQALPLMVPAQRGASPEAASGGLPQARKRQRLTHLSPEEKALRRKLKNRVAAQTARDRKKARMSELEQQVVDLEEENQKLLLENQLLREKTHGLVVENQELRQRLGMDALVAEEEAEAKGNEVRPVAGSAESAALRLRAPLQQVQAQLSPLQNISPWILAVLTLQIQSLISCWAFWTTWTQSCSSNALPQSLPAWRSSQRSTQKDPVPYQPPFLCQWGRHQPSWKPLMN
Sequence of Transcription factor Sp1 (Homo sapiens) (P08047 whole entry, looked up): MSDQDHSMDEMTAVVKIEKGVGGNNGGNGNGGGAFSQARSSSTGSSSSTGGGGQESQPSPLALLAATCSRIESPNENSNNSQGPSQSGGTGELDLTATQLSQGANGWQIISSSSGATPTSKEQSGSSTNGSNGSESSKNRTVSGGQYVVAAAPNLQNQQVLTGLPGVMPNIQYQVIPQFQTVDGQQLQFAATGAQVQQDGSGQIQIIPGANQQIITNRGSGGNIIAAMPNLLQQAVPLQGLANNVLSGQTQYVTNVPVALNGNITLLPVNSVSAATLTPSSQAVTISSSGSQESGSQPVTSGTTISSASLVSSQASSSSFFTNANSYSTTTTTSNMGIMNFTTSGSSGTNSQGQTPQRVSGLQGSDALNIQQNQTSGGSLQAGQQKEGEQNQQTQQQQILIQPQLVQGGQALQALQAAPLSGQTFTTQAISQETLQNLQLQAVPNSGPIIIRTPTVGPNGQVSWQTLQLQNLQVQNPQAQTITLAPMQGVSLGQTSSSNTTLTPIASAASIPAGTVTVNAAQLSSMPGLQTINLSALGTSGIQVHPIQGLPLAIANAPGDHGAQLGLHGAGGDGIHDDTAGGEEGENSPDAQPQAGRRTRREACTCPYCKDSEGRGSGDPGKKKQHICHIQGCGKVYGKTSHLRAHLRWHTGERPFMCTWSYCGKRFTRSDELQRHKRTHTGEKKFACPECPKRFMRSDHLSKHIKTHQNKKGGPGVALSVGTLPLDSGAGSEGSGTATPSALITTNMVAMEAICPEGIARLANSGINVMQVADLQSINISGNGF
Sequence of Paired box protein Pax-6 (Homo sapiens) (P26367 whole entry, looked up): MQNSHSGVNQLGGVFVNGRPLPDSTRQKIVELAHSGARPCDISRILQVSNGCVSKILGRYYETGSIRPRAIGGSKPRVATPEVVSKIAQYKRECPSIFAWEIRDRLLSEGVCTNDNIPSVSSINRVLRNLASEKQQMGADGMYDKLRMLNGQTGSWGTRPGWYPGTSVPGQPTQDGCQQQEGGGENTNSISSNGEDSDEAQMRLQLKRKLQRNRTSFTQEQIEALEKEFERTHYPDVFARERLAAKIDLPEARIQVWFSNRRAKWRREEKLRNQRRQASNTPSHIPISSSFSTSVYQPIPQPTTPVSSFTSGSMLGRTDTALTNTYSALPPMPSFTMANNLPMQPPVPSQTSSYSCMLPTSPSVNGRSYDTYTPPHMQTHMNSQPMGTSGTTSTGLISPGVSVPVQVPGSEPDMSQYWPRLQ
Sequence of Steroid hormone receptor ERR1 (Homo sapiens) (P11474 whole entry, looked up, the tested form may be a part): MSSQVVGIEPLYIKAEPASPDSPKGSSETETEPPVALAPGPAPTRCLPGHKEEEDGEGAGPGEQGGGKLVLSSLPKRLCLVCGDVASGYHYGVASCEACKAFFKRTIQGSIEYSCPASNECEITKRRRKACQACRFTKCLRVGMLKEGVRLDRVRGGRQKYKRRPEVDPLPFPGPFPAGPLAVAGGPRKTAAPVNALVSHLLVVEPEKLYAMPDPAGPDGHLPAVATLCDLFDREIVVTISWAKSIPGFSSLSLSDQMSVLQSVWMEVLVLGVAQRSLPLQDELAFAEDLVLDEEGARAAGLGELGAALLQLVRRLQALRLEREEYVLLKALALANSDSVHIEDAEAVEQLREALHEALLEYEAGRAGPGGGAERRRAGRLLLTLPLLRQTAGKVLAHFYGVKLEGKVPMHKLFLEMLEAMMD
Sequence of Estrogen receptor (Homo sapiens) (P03372 whole entry, looked up, the tested form may be a part): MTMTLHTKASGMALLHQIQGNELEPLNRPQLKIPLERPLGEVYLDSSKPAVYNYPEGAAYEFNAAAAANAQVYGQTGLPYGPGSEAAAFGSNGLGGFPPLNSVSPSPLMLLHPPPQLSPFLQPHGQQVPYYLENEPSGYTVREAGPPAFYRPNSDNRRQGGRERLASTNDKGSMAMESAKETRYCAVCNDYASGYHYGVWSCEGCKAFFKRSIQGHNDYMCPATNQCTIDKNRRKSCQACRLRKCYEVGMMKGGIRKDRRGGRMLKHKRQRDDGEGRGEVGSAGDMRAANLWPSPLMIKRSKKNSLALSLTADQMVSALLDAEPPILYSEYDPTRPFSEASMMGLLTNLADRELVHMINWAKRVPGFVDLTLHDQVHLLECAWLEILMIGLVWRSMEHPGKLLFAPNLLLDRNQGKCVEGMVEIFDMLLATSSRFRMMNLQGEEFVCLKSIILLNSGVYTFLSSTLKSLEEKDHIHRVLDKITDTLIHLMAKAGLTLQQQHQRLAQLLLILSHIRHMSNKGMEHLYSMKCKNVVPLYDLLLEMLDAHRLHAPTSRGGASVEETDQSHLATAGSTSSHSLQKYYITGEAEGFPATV

For `C=C(C)C(=O)OCCC[Si](OC)(OC)OC`, the outcome in assay [1], in [2], in assay [3], in assay [4], in assay [5] and in [6] was inactive. Moreover, the result in [7], in [8], in assay [9], in [10], in [11] and in [12] was inactive.
For the compound `OCC=Cc1ccccc1`, the compound was classed as inactive in assay [1], in assay [4], in [14], in assay [15], in assay [5] and in assay [6]. Also, the result in assay [7], in assay [8], in assay [16], in assay [11] and in [12] was inactive. The AC50 in [13] is 33.1 µM (active).
With `O=C(O)CS`, the result in assay [1], in [2], in assay [3], in [4], in [15] and in assay [5] was inactive. The call in assay [6], in assay [7], in assay [8], in [9], in assay [16] and in assay [17] was inactive. Also, the call in assay [11] and in assay [12] was inactive.
On to `CC/C(=C(\c1ccccc1)c1ccc(OCCN(C)C)cc1)c1ccccc1`, for which the result in assay [1], in assay [2], in [3], in assay [4], in [14] and in assay [15] was inactive. For the same compound, the call in [5], in [6], in assay [7], in assay [8], in assay [9] and in assay [11] was inactive. For the same compound, the compound was called inactive in assay [12] and in assay [18]. Besides, the AC50 in assay [15] was 5.24 µM (active) and 3.71 µM (active).
With `O=C(O)c1ccco1`, the outcome in assay [1], in assay [13], in assay [4], in assay [15], in assay [6] and in assay [7] was inactive. The result in assay [8], in assay [9], in assay [16], in assay [10], in assay [11] and in assay [12] was inactive.
With `C=C(C)CCCC(C)CCO` (stereo not drawn), the compound was called inactive in assay [1], in assay [2], in [3], in [4], in [14] and in assay [15]. The outcome in assay [5], in [6], in [8], in assay [9], in assay [10] and in assay [11] was inactive. Further, the outcome in assay [12] and in assay [18] was inactive.
In the case of `CCCC(O)C(CC)CO` (stereo not drawn), the call in [1], in assay [2], in assay [3], in assay [4], in [15] and in assay [5] was inactive. Also, the call in assay [6], in [7], in assay [8], in [9] and in assay [11] was inactive.
For `CCCCCCCCCO`, the compound was classed as inactive in assay [1], in [3], in [4], in [14], in [15] and in [5]. The compound was called inactive in assay [6], in [7], in assay [8], in assay [9], in assay [16] and in assay [10]. Also, the call in assay [17], in [11], in assay [12] and in assay [18] was inactive.
As to `C=CC(=O)OCC(CO)(COC(=O)C=C)COC(=O)C=C`, the AC50 in [1] is 11.9 µM (active); in assay [2], 117 µM (active); in [6], 100 µM (active); in assay [7] it was 5.46 µM (active); in [9] it was 54.2 µM (active); in assay [16], 0.708 µM (active). In addition, the outcome in assay [3], in assay [4], in assay [14], in assay [15], in assay [5] and in assay [17] was inactive. Moreover, the compound was classed as inactive in assay [11] and in assay [18].
`CCCCCC1C(=O)CCC1CC(=O)OC` (stereo not drawn): the compound was classed as inactive in [1], in [2], in assay [4], in assay [14], in assay [15] and in [5]. Also, the compound was classed as inactive in assay [6], in assay [7], in assay [9], in [16], in assay [10] and in assay [11].
`CCCCCCCCCCCCOC(C)=O`: the result in assay [1], in assay [2], in assay [3], in [4], in assay [14] and in [15] was inactive. Also, the compound was classed as inactive in assay [5], in [6], in [7], in [8], in assay [9] and in assay [16]. For the same compound, the outcome in [10], in assay [11], in assay [12] and in [18] was inactive.
